# Data reported in PubChem BioAssay (EPA / NIEHS).
# Values joined by “and” are separate entries in the source; they are usually repeats but may differ in a detail not shown here. Identical values can stand only once. Inconclusive results are not listed. Active and inactive are the calls of the source. The calls were made as follows, unless noted: active = hit-call score of the fitted dose curve at least 0.9, where 1 is the maximum; inconclusive = response in the unintended direction; inactive = score below 0.9.
# Legend:
# [1] = tested on: SERPINA7 (gene 6906); assay: CCTE_GLTED_hTBG: CCTE's human Thyroxine-binding Globulin (TBG) Inhibition Assay, Great Lakes Toxicology and Ecology Division (GLTED) Lab (AID 2284343);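 also: active chemicals lower fluorescence versus DMSO baseline by displacing probe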
# How it was run: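 Cell-free displacement of the fluorescent probe ANSA from human thyroxine-binding globulin after 2 h exposure. Read-out at ex 380/em 475 nm; DMSO baseline.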
# [2] = CCTE_Deisenroth_5AR_NBTE_acceptor: CCTE's 5alpha-reductase NanoBRET Target Engagement Assay - Autofluorescence Screen, Deisenroth Lab (AID 2284321; active = hit-call score of the fitted dose curve at least 0.9, where 1 is the maximum; inactive = score below 0.9;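 also: compound fluorescence in the acceptor channel under 460 nm excitation flags autofluorescence artifacts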); conditions: actives raise or lower the signal
# How it was run: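 HEK293T cell-based NanoBRET assay read 5 h after dosing; this acceptor channel serves as an autofluorescence artifact screen. Chemicals at nominal 100 uM were scanned in three independent runs (n=3), excitation 460 nm. Fitting was bidirectional versus DMSO baseline.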
# [3] = tested on: SRD5A2 (gene 6716); assay: CCTE_Deisenroth_5AR_NBTE_ratio: CCTE's 5alpha-reductase NanoBRET Target Engagement Assay - Ratio, Deisenroth Lab (AID 2284322; active = hit-call score of the fitted dose curve at least 0.9, where 1 is the maximum; inactive = score below 0.9); conditions: actives raise or lower the signal
# How it was run: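 HEK293T cells transiently expressing an SRD5A2-NanoLuc fusion (20 h post-transfection) were exposed to test chemical (10 nM - 29.9 uM, 8 points) for 3 h, then testosterone tracer for a further 2 h. Acceptor/donor BRET ratio was fitted bidirectionally against DMSO baseline.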
# [4] = TAMU_PeakParms_SingleDonor1434_Asystole: Texas A&M University (TAMU) 1.5-hr Human Induced Pluripotent Stem Cell (iPSC)-derived Cardiomyocytes Calcium (Ca+2) Flux Assay for Cardiotoxicity: Asystole (quiescence of beating) (AID 2284328)
# How it was run: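 Donor 1434 iPSC-cardiomyocytes exposed 90 min at 37C, 5% CO2, to 0.2, 1, 10 and 100 uM in 0.5% DMSO. Ca2+ dye fluorescence gave average peak frequency; POD is EC95, a 95% beat-rate drop versus controls.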
# [5] = CCTE_Mundy_HCI_iCellGluta_NOG_NeuronCount: CCTE's Neurite Outgrowth Assay in iCellGluta cells for Neuron Count, Mundy Lab (AID 2284340);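 also: cells fixed about 48 h after compound addition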
# How it was run: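 Neuron count read by automated high-content imaging of Hoechst 33342 and betaIII-tubulin/Alexa Fluor-488 labelling in human iPSC glutamatergic neurons. Activity fitted relative to DMSO.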
# [6] = CCTE_Mundy_HCI_iCellGluta_NOG_NeuriteCount: CCTE's Neurite Outgrowth Assay in iCellGluta cells for Neurite Count, Mundy Lab (AID 2284342);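 also: chemical exposure about 48 hours starting 2 hours after plating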
# [7] = VALA_MIGHUV1_ScratchOnly_CellCount: Viability Assessment in the VALA Sciences human Umbilical Vein Endothelial Cell Migration (MIGHUV) Assay, Scratch Wound Inhibited Recovery (AID 2284327)
# How it was run: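 Hoechst-stained nuclei in the scratch wound were counted by high-content imaging after a 24 h recovery period. Scratched HUVEC monolayers received 6-point concentration series, triplicate, in 0.1% DMSO, fit against DMSO.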
# [8] = VALA_TUBIPS_Antagonist_CellCount: Viability Assessment in the VALA Sciences human iPS-derived Endothelial Tubule Formation (TUBIPS) Antagonism Assay (AID 2284335)
# [9] = VALA_MIGHUV1_ScratchOnly_WoundArea: VALA Sciences human Umbilical Vein Endothelial Cell Migration (MIGHUV) Assay, Area of Scratch Wound Inhibited Recovery (AID 2284336)
# How it was run: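 Wound area remaining after 24 h recovery imaged by Hoechst nuclear fluorescence in scratched HUVEC cultures, chemicals added within 30 min of scratching across a 6-point series. Gain of signal fitted against 0.1% DMSO; cytochalasin D positive control.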
# [10] = VALA_TUBIPS_Agonist_CellCount: Viability Assessment in the VALA Sciences human iPS-derived Endothelial Tubule Formation (TUBIPS) Agonism Assay (AID 2284338)
# [11] = tested on: Brachyury (BRA) Protein Expression, Deisenroth Lab, TBXT (gene 6862); assay: CCTE_Deisenroth_DEVTOX-GLR_legacy_Bra: (Legacy) CCTE's DevTox GLR-Endo Assay Evaluation of Brachyury (BRA) Protein Expression, Deisenroth Lab (AID 2284329; active = hit-call score of the fitted dose curve at least 0.9, where 1 is the maximum; inactive = score below 0.9)
# How it was run: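 Readout: percent Bra+ cells by high-content fluorescence imaging, Bra+ meaning mean intensity 5x BMAD over pluripotent control median. RUES2-GLR cells dosed twice over 48 h differentiation; DMSO-control median subtracted before concentration-response fitting.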
# [12] = CCTE_Deisenroth_DEVTOX-GLR_legacy_CellCount: (Legacy) Viability Assessment in CCTE's DevTox GLR-Endo Assay, Deisenroth Lab (AID 2284331; active = hit-call score of the fitted dose curve at least 0.9, where 1 is the maximum; inactive = score below 0.9); conditions: actives raise or lower the signal
# How it was run: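 Seed RUES2-GLR 24 h; differentiate 48 h, dosing at 0 and 24 h; fix, stain nuclei; image 5 fields/well; count nuclei. Conc. 1 nM - 200 uM, single technical replicate, n=4 experiments; bidirectional fit vs 0.2% DMSO.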
# [13] = tested on: SRY-box transcription factor 17 (SOX17) Protein Expression, Deisenroth Lab, SOX17 (gene 64321); assay: CCTE_Deisenroth_DEVTOX-GLR_legacy_Sox17: (Legacy) CCTE's DevTox GLR-Endo Assay Evaluation of SRY-box transcription factor 17 (SOX17) Protein Expression, Deisenroth Lab (AID 2284341; active = hit-call score of the fitted dose curve at least 0.9, where 1 is the maximum; inactive = score below 0.9); conditions: actives raise or lower the signal
# How it was run: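 Using the RUES2-GLR line, compounds are tested as 10-point series during 48-h defined-media differentiation. Sox17 reporter fluorescence per cell determines positivity; endpoint is percentage positive, analysed bidirectionally versus DMSO baseline.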
# [14] = tested on: SRY-box transcription factor 2 (SOX2) Protein Expression, Deisenroth Lab, SOX2 (gene 6657); assay: CCTE_Deisenroth_DEVTOX-GLR_legacy_Sox2: (Legacy) CCTE's DevTox GLR-Endo Assay Evaluation of SRY-box transcription factor 2 (SOX2) Protein Expression, Deisenroth Lab (AID 2284346; active = hit-call score of the fitted dose curve at least 0.9, where 1 is the maximum; inactive = score below 0.9)
# How it was run: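 Read-out: fraction of Sox2+ cells by high-content fluorescence imaging of fixed RUES2-GLR cells after 48 h differentiation with two 24 h-spaced exposures. Positivity cutoff 5x BMAD above endoderm control median; 0.2% DMSO median subtracted.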
# [15] = IUF_NPC1_cytotoxicity_72hr: Cytotoxicity Assessment at 72 hours in the Leibniz Research Institute for Environmental Medicine (IUF) Neural Progenitor Cell Proliferation Assay (NPC1) (AID 2284332);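 also: rising LDH signal means more cytotoxicity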
# How it was run: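 Cytotoxicity by LDH membrane-integrity assay on medium supernatants, fluorescence via resazurin reduction, after 3-day single exposure of primary hNPC spheres at 37C, pH 7.2-7.6 with growth factors. Fitted upward against baseline.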
# [16] = CCTE_Deisenroth_H295R-HTRF_384WELL_ESTRADIOL: CCTE's H295R-HTRF Assay Evaluation of Estradiol Concentration, Deisenroth Lab (AID 2284361; active = hit-call score of the fitted dose curve at least 0.9, where 1 is the maximum; inactive = score below 0.9); conditions: actives raise or lower the signal
# How it was run: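 Estradiol secreted into medium by H295R adrenocortical cells, quantified by HTRF after 48 h dosing over a nine-point 0.001 - 100 uM final range; gain or loss versus DMSO. Parallel ATP-luminescence viability readout; n=5 experiments.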
# [17] = CCTE_Deisenroth_H295R-HTRF_384WELL_TESTOSTERONE: CCTE's H295R-HTRF Assay Evaluation of Testosterone Concentration, Deisenroth Lab (AID 2284373; active = hit-call score of the fitted dose curve at least 0.9, where 1 is the maximum; inactive = score below 0.9); conditions: actives raise or lower the signal
# How it was run: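 Testosterone secreted into medium was quantified by direct HTRF immunoassay after a 48 h treatment of H295R adrenocortical cells (nine concentrations, 0.001–100 uM final). Gain or loss fitted relative to DMSO; CellTiter-Glo viability read on same plates.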
# [18] = CCTE_Deisenroth_H295R-HTRF_384WELL_CTOX: Cytotoxicity Assessment in CCTE's H295R-HTRF Assay, Deisenroth Lab (AID 2284380)
# How it was run: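 Luminescent ATP viability readout (CellTiter-Glo 2.0), multiplexed on plates used for hormone sampling, after 48 h chemical exposure. Human H295R cells; final concentrations 0.001–100 uM in nine steps, technical triplicates, five experiments; DMSO baseline.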
# [19] = VALA_TUBHUV_Agonist_TubuleLength: VALA Sciences human Umbilical Vein Endothelial Tubule Formation (TUBHUV) Agonism Assay (AID 2284337)
# How it was run: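 Tubule length quantified by CD31 immunofluorescence imaging after fixation. HUVEC-HDF co-cultures (1:3) pre-grown 3 days with 10 ng/ml VEGF, then dosed 3 days in VEGF medium; 0.1 % DMSO vehicle baseline.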
# [20] = VALA_TUBHUV_Antagonist_TubuleLength: VALA Sciences human Umbilical Vein Endothelial Tubule Formation (TUBHUV) Antagonism Assay (AID 2284325)
# How it was run: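 Tubule length was imaged via CD31 immunofluorescence after a further 3-day compound exposure in 10 ng/ml VEGF, following 3-day pre-culture of HUVEC with HDF at 1:3. Vehicle 0.1% DMSO; suramin (100 uM) inhibition control.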
compound,measurement,setting,value
CCc1ccc(O)c(C(C)(C)C)c1,AC50,[1],35.3 µM (active)
CCCCCOC(C)=O,outcome,[2],inactive
same,outcome,[3],inactive
c1ccc2cc3ccccc3cc2c1,outcome,[4],inactive
same,outcome,[5],inactive
same,outcome,[6],inactive
FC(F)=C(F)C(F)(F)C(F)(F)C(F)(F)C(F)(F)C(F)(F)C(F)(F)F,outcome,[5],inactive
same,outcome,[6],inactive
CCCCCCCCCC,outcome,[7],inactive
same,outcome,[8],inactive
same,outcome,[9],inactive
same,AC50,[10],7.79 µM (active)
CCCCCCCCCCCCCCCCOS(=O)(=O)O,AC50,[1],2.91 µM (active)
OC[C@H]1O[C@@](CO)(O[C@H]2O[C@H](CO)[C@@H](O)[C@H](O)[C@H]2O)[C@@H](O)[C@@H]1O,outcome,[4],inactive
NNC(=O)c1ccncc1,outcome,[11],inactive
same,outcome,[12],inactive
same,outcome,[13],inactive
same,outcome,[14],inactive
Nc1ccn([C@@H]2O[C@H](CO)[C@@H](O)[C@@H]2O)c(=O)n1,AC50,[11],0.152 µM (active)
same,AC50,[12],0.259 µM (active)
same,outcome,[15],inactive
same,AC50,[5],415 nM (active) and 814 nM (active)
same,AC50,[13],0.554 µM (active)
same,AC50,[6],959 nM (active) and 1.04 µM (active)
same,AC50,[14],0.937 µM (active)
C=CCc1cc(S(=O)(=O)c2ccc(O)c(CC=C)c2)ccc1O,AC50,[1],1.47 µM (active)
CCCCCCCC/C=C\CCCCCCCC(=O)OC[C@@H](O)[C@H]1OC[C@H](O)[C@H]1O,outcome,[2],inactive
same,outcome,[3],inactive
OC(O)(C(F)C(O)(O)C(F)(F)F)C(F)(F)F,outcome,[5],inactive
same,outcome,[6],inactive
CC(C)C(=O)Nc1ccc([N+](=O)[O-])c(C(F)(F)F)c1,outcome,[1],inactive
same,outcome,[16],inactive
same,outcome,[17],inactive
same,AC50,[18],66.7 µM (active)
O=C(NO)C1(NS(=O)(=O)c2ccc(Oc3ccc(F)cc3)cc2)CCOCC1,outcome,[1],inactive
CCN(CC)C(=S)SSC(=S)N(CC)CC,AC50,[2],39.6 µM (active)
same,AC50,[3],50 µM (active)
same,outcome,[4],inactive
same,outcome,[8],inactive
same,outcome,[9],inactive
same,outcome,[19],inactive
same,outcome,[10],inactive
same,AC50,[1],11.7 µM (active)
O=S(=O)(O)c1ccc(N=Nc2c(O)ccc3cc(S(=O)(=O)O)ccc23)cc1,outcome,[2],inactive
same,AC50,[3],61.8 µM (active)
C[C@]12C=CC(=O)C=C1CC[C@H]1[C@@H]3C[C@@H](O)[C@](O)(C(=O)CO)[C@@]3(C)C[C@H](O)[C@@]12F,AC50,[6],23.7 µM (active)
O=C(Cl)C(F)(F)C(F)(F)C(F)(F)C(=O)Cl,outcome,[5],inactive
same,outcome,[6],inactive
Cn1cc[nH]c1=S,outcome,[7],inactive
same,outcome,[15],inactive
same,outcome,[8],inactive
same,outcome,[9],inactive
same,outcome,[19],inactive
same,outcome,[10],inactive
same,outcome,[5],inactive
same,outcome,[6],inactive
COc1cc2c(c(OC)c1OC)-c1ccc(OC)c(=O)cc1[C@@H](NC(C)=O)CC2,outcome,[4],inactive
NC(=O)N1c2ccccc2C=Cc2ccccc21,AC50,[12],67 µM (active)
same,AC50,[13],100 µM (active)
same,AC50,[1],30.5 µM (active)
same,outcome,[14],inactive
OCCNCCO,outcome,[8],inactive
same,outcome,[9],inactive
same,outcome,[19],inactive
same,outcome,[10],inactive
CCCC(CCC)C(=O)O,outcome,[20],inactive
same,outcome,[4],inactive
same,outcome,[11],inactive
same,outcome,[12],inactive
same,outcome,[8],inactive
same,outcome,[13],inactive
same,outcome,[14],inactive
FC(F)(F)C(F)(F)C(F)(F)C(F)(F)C(F)(F)C(F)(F)I,outcome,[6],inactive
